# PubChem BioAssay (NCATS)
# Inconclusive results are not listed. Calls of active or inactive are those of the source. Calls come from the whole dose curve; as a rule, active = well fitted curve in either direction with a large enough effect (not every such curve was filed as active); inconclusive = small, poorly fitted or top-dose-only effect, or another doubt; inactive = flat fitted curve, though single readings scatter.
# Molecular target: Mitogen-activated protein kinase 10 (Mus musculus) (UniProt Q61831)
# Test: JNK3 AlphaScreen Assay (AID 530);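 note: kinase came from lysate of stimulated human HepG2 cells; signal reports phosphorylation of biotinylated GST-cJun 1-79 at Ser73 with 10 µM ATP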
# Conditions: JNK3 lysate, c-Jun phosphorylation; series mostly up to 57.1 µM
# How it was run: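 HepG2 lysate (IL-1b/TNFa pre-activated) + biotin-GST-cJun 1-79 + anti-pSer73 cJun; cpd titration, 15 min RT; ATP 10 uM start; Tris pH 7.6, MgCl2, DTT, vanadate; beads in EDTA buffer; AlphaScreen.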
row,Compound,outcome
1,Brc1ccccc1,inactive
2,CCOP(=S)(OCC)SCSC(C)(C)C,inactive
3,C=C(C)C#N,inactive
4,CCSC(=O)Cl,inactive
5,Cc1cccc([N+](=O)[O-])c1,inactive
6,Nc1c(Cl)c(Cl)nc(C(=O)O)c1Cl,inactive
7,CC(C)(C)OOC(C)(C)C,inactive
8,C=C(C)C(=O)OCC1CO1 (stereo not given),inactive
9,Cc1ccc([N+](=O)[O-])cc1C,inactive
10,O=[N+]([O-])c1ccc(Cl)c(Cl)c1,inactive
11,C=CC(=C)C,inactive
12,Cc1ccc2ccccc2c1,inactive
13,Nc1ccccc1Cl,inactive
14,Clc1ccc2ccccc2c1,inactive
15,[O-][Br+2]([O-])O,inactive
16,Clc1nc(Cl)nc(Nc2ccccc2Cl)n1,inactive
17,OCC1CO1 (stereo not given),inactive
18,C=CCOC(=O)c1ccccc1N,inactive
19,C=CC(N)=O,inactive
20,CC(C)(c1ccccc1)c1ccc(O)cc1,inactive

row,Compound,outcome
1,CCN(CC)c1ccccc1,inactive
2,S=C=Nc1cccc2ccccc12,inactive
3,N#CCCCl,inactive
4,O=NN(CCO)CCO,inactive
5,Cc1ccccc1N,inactive
6,C=CCOC(C)=O,inactive
7,CCCC(=O)Cl,inactive
8,NC(=S)Nc1ccccc1,inactive
9,O=C(Cl)/C=C/C(=O)Cl,inactive
10,C=C(Cl)Cl,inactive
11,ClCBr,inactive
12,COc1ccc(C=O)cc1OC,inactive
13,C=CC(=O)OCC,inactive
14,c1nc[nH]n1,inactive
15,c1ccc2c(c1)CCCC2,inactive
16,CCCSC(=O)Cl,inactive
17,Clc1cccc(C(Cl)(Cl)Cl)n1,inactive
18,O=NN(c1ccccc1)c1ccccc1,inactive
19,C1CCC2CCCCC2C1 (stereo not given),inactive
20,CC(O)CCl (stereo not given),inactive
